# From the supplement of paper PMC6555819
# Experiments:
# Experiment in all cases: PBM binding z-score (relative to random genomic background probes); higher = stronger binding; sequences stand for … in GC…GCGATTGACAGCGTAGAATGAAGG
# [1] = tested on: FXR:RXRa (NR concentration 270 nM, RXRa partner concentration 90 nM)
# Summary of the method: (§1)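 Each nuclear receptor dimer, without ligand, was incubated for 1 h on custom Agilent 4×180K protein-binding microarrays. Binding was detected with antibodies against each partner (one per run), and scanned fluorescence was regression-normalized. The binding z-scores are referenced to random human genomic background probes.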
# [2] = tested on: LXRa:RXRa (NR concentration 270 nM, RXRa partner concentration 90 nM)
# Summary of the method: as §1
# [3] = tested on: LXRa homodimer (NR concentration 270 nM)
# Summary of the method: as §1
# [4] = tested on: LXRb:RXRa (NR concentration 270 nM, RXRa partner concentration 90 nM)
# Summary of the method: as §1
# [5] = tested on: LXRb homodimer (NR concentration 270 nM)
# Summary of the method: as §1
# [6] = tested on: PPARg:RXRa (NR concentration 180 nM, RXRa partner concentration 90 nM)
# Summary of the method: as §1
# [7] = tested on: PPARg:RXRa 270nM:90nM, anti-RXR (NR concentration 270 nM, RXRa partner concentration 90 nM)
# Summary of the method: as §1
# [8] = tested on: PPARg:RXRa 30nM:10nM, anti-RXR (NR concentration 30 nM, RXRa partner concentration 10 nM)
# Summary of the method: as §1
# [9] = tested on: PPARg:RXRa 90nM:30nM, anti-RXR (NR concentration 90 nM, RXRa partner concentration 30 nM)
# Summary of the method: as §1
# [10] = tested on: PPARg:RXRa DBDmut IVT, anti-RXR (DBD mutation: RXRa K156A/R161A, NR concentration 270 nM, RXRa partner concentration 90 nM)
# Summary of the method: as §1
# [11] = tested on: PPARg:RXRa IVT, anti-PPARg (NR concentration 270 nM, RXRa partner concentration 90 nM)
# Summary of the method: as §1
# [12] = tested on: PPARg DBDmut:RXRa IVT, anti-PPARg (DBD mutation: PPARg1 K132A/R137A, NR concentration 270 nM, RXRa partner concentration 90 nM)
# Summary of the method: as §1
# [13] = tested on: PPARg DBDmut IVT, anti-PPARg (DBD mutation: PPARg1 K132A/R137A, NR concentration 270 nM)
# Summary of the method: as §1
# [14] = tested on: PPARg homodimer (NR concentration 180 nM)
# Summary of the method: as §1
# [15] = tested on: PXR:RXRa (NR concentration 270 nM, RXRa partner concentration 90 nM)
# Summary of the method: as §1
# [16] = tested on: PXR homodimer (NR concentration 270 nM)
# Summary of the method: as §1
# [17] = tested on: RARa:RXR (NR concentration 270 nM, RXRa partner concentration 90 nM)
# Summary of the method: as §1
# [18] = tested on: RARa homodimer (NR concentration 270 nM)
# Summary of the method: as §1
# [19] = tested on: RARb:RXRa (NR concentration 270 nM, RXRa partner concentration 90 nM)
# Summary of the method: as §1
Sequence,PBM binding z-score [1],PBM binding z-score [2],PBM binding z-score [3],PBM binding z-score [4],PBM binding z-score [5],PBM binding z-score [6],PBM binding z-score [7],PBM binding z-score [8],PBM binding z-score [9],PBM binding z-score [10],PBM binding z-score [11],PBM binding z-score [12],PBM binding z-score [13],PBM binding z-score [14],PBM binding z-score [15],PBM binding z-score [16],PBM binding z-score [17],PBM binding z-score [18],PBM binding z-score [19]
CCTACTGGGCCAAAGGTCATTGACTCCAATGCTC,5.27,5.54,4.65,5.25,0.543,12.1,10.3,10.7,11.4,5.27,7.13,0.277,0.152,2.5,5.52,1.32,6.16,0.485,4.53
ATCGAAAGGTGGACGAGGTGAGTATACACCGTTT,0.217,-0.178,-0.304,-0.111,-0.212,0.872,0.439,0.356,0.402,-0.328,0.716,0.496,0.266,0.223,0.219,0.0997,0.702,0.444,0.89
GGTACGAGGGCAAAGTTGATAGCATCTGTCGACG,1.46,1.03,-0.421,0.954,-0.42,5.89,6.23,4.16,6.02,2.41,3.4,0.0227,-1.04,1.2,0.895,0.0381,1.42,-0.085,2.33
TAGCCTAGGTCATTGGACCAGTATAGTACGCATC,4.61,3.73,1.02,2.36,0.187,2.88,3.16,1.04,2.07,1.74,3.17,0.686,-0.0362,1.31,1.66,-0.324,2.35,-0.143,3.65
AGAATGAGGTTAAGATTAGGGAAACAGAATACAT,2.33,1.73,0.0443,1.78,-0.185,2.52,2.36,0.986,1.91,2.37,2.53,0.926,1.13,1.38,1.24,0.222,2.11,1.36,1.91
GCTTACGGGTCAAAGGTTATAACATGAATAGAAT,7.52,5.95,0.829,5.89,1.05,11.2,9.66,8.65,10.4,4.69,5.8,1.74,2.86,3.61,6.24,0.489,8.14,0.937,4.53
CCTAGTTGGTCAAGGTCTCACACGCTATAGGTAC,0.271,0.379,0.569,0.343,0.483,0.786,1.09,0.321,0.561,1.7,1.75,-0.0151,0.765,1.47,0.365,0.749,0.511,1.56,1.48
CCGACTTGGGCAAAGGTTACCATACTCAGTACGA,0.847,1.32,0.214,1.68,-0.6,6.45,6.29,5.67,7.54,0.755,2.56,-0.26,-0.659,0.915,1.45,0.0117,2.35,-0.0307,1.92
CCTGCTAGTTCATGGTCAGCTAATCTACAGTATG,-0.0312,0.212,-0.184,0.106,-0.269,-0.348,-0.236,-0.124,-0.29,0.644,-0.0239,-0.434,-0.632,-0.0541,0.563,0.0644,0.225,-0.814,1.55
CAAACTAGGTCACGAAAGGTCAAAGTGGAATGAC,7.59,8.25,7.92,7.19,2.79,10.6,8.11,7.1,8.54,8.3,9.14,4.86,3.3,6.09,7.22,2.33,7.85,4.81,5.72
CCTTACAGGTCACGAGGTTATAGCACGACGAGCG,7.41,5.59,2.37,4.42,0.788,7.55,6.56,3.71,5.37,5.46,6.09,1.32,1.39,3.54,4.58,0.719,5.38,1.27,5.31
CCTAGCAGGCCACGGTCACTCAAGCATTTCGCTT,0.26,0.128,-0.0188,0.0634,-0.369,0.0164,0.322,-0.777,-0.122,2.28,1.83,-0.92,-1.29,0.115,-0.147,-0.385,0.307,-0.0441,1.95
CCTGCTAGTTCAATGGTCAGCTAAAGCAGCTCGC,-0.115,0.171,-0.297,0.044,-0.17,-0.523,0.0511,-0.764,-0.0476,0.00571,-0.344,-0.548,-1.19,0.058,0.465,-0.0496,0.242,-0.645,1.49
TAGCCTAGGTTATGCGGGCCAGTATAGTGTCGGC,-0.487,-0.497,-0.618,-0.71,-1.29,0.00764,-0.446,-0.658,-0.569,0.00744,0.945,-0.658,-0.513,-0.501,-0.511,-0.854,-0.208,-1.25,0.558
AGCTCTAGGTAAAAGTTCAGTGAATCCCGAGGAT,0.542,0.948,0.969,0.702,-0.253,7.73,7.47,6.13,7.9,2.59,2.87,-0.0694,0.333,0.844,1.73,1.44,1.55,0.488,2.4
CCTGCTAGGTCATGGTCAGGTAATCTACAGTATG,3.64,2.62,0.355,1.7,-0.354,2.37,2.82,0.671,1.75,4.45,3.79,0.801,0.0323,1.72,1.78,-0.0214,2.55,0.209,4.04
CCTGCTCGGTCAATGGTCAGCTAAAGCAGCTCGC,0.351,0.448,-0.0838,-0.541,-0.234,-0.00581,1.43,-0.317,0.846,0.753,0.0131,-1.19,-1.21,-0.242,-0.189,-0.933,0.252,-0.686,2.28
CGTCCAAGCTCAGCAGGTCAGTGAAAGCGACGTG,-0.394,-0.404,-0.449,0.048,-1.03,-0.464,-0.756,-1.14,-0.879,-0.243,-0.249,-0.634,-0.872,-0.131,0.0588,-0.688,0.234,-0.706,1.45
TCTGCTAGGTCAACGATGGTCAGCGAATCTGCTA,3.19,2.8,-0.293,1.24,-0.382,2.51,3.03,1.79,2.4,4.02,4.01,0.33,-0.3,0.458,1.44,-0.999,2.26,-0.808,4.11
CCTAGTTGGTCAGGTGGTCACACACCGGATATGA,0.558,0.139,0.26,0.406,-0.0912,0.84,1.18,0.231,0.655,0.0405,0.926,-0.00343,-0.318,1.26,0.174,0.369,0.505,1.18,1.25
TCATATAGGTAATAGGTGAAAGTCGGTGTGGTAA,1.15,1.11,0.316,1.18,0.0131,6.6,6.84,6.19,7.27,4.73,4.33,0.889,1.42,1.61,0.866,0.435,1.56,1.65,0.581
CGTCCAAGGTCCATGCTAGGTCAGTGAAAGCATT,0.162,3.49,0.25,0.906,-0.855,-0.453,-0.317,-0.678,-0.366,0.0985,0.351,-0.956,-1,0.21,0.422,-0.0884,1.35,-0.265,1.7
CCTAGCCGGCCAATCTGGGTCACTCAAGGCTTGA,0.614,0.785,0.0438,1.02,-0.78,1.68,2.15,-0.425,1.27,3.39,4.68,-0.873,-0.666,0.858,1.03,-0.396,2.24,-0.278,1.4
ATATGTAGGTTACATCCGGGTCTTTCAGGCTATG,0.415,2.91,0.384,1.23,0.526,4.92,4.07,1.55,3.34,7.37,7.42,1.99,3.12,1.13,0.703,0.192,0.794,0.548,1.21
GCTGCTAGGTCGACTGATGGTCAGCTAAAGCTCG,-0.376,-0.522,-0.803,-0.528,-1.35,-0.467,-0.365,-0.591,-0.382,1.27,0.463,-1.49,-1.06,-0.687,-0.436,-1.21,0.0289,-1.87,1.37
CATACAGGGTAAGCTAGGCCAGAGTAGGGACGGC,0.167,0.793,-0.335,-0.589,-0.153,0.575,-0.433,-0.335,-0.43,0.432,0.87,-0.00431,-0.34,-0.902,-0.7,-0.446,-0.142,0.0109,0.588
CCTACTGGGCGATTCAGAGGTCATTGATCATATG,2.02,3.68,6.2,3.09,-0.0527,0.564,1.87,0.13,0.99,1.07,1.23,-1.35,-0.572,1.38,4.37,1.7,4.25,0.31,2.53
AGTCAAAGTTCAGTAGGTAACGTAAGATTCAGCT,2.64,3.04,1.6,1.67,0.481,5.39,5.2,2.18,4.2,2.06,4.51,0.804,1.29,1.65,2.51,1.37,1.49,0.822,4.13
TCTCGGAGGACACGAAAAGTCAGAGCTCGACATC,0.557,0.0964,-0.301,-0.0523,-0.795,0.122,1.13,2.15,1.59,1.7,0.139,-0.679,-0.502,0.0166,-0.0938,-0.142,0.141,-0.037,1.72
